Source: the supplement of paper PMC13380429
Values without a mark were called inactive.

Test system: Vero E6 infected with SARS-CoV-2
Experiment: inhibition of SARS-CoV-2 cytopathic effect; higher = more antiviral protection, active = above 15
Details: 48 h

Row | SMILES | inhibition of SARS-CoV-2 cytopathic effect (1 nM) [%] | inhibition of SARS-CoV-2 cytopathic effect (8.33 nM) [%] | inhibition of SARS-CoV-2 cytopathic effect (100 nM) [%] | inhibition of SARS-CoV-2 cytopathic effect (833.33 nM) [%] | inhibition of SARS-CoV-2 cytopathic effect (10000 nM)
1 | C=C(C)[C@@H]1[C@H]2OC(=O)[C@@H]1[C@]1(O)C[C@H]3O[C@]34C(=O)O[C@H]2[C@]14C [picrotoxinin] | -2.53 | -1.67 | -2.12 | -3.39 | -2.53%
2 | CSc1nc(NC2CCCC2)c([N+](=O)[O-])c(NC2CCCC2)n1 | -0.65 | -0.38 | 1.31 | -0.4 | -0.11%
3 | Cc1cccc(Nc2nc(-c3ccncc3)cs2)c1 | 0.53 | -0.51 | -0.62 | 8.36 | 48.4% (active)
4 | C[C@]12CC[C@H](O)C[C@H]1CC[C@@H]1[C@@H]2CC[C@]2(C)[C@@H](C3=CC(=O)OC3)CC[C@]12O [digitoxigenin] | -1.6 | -1.96 | -11.8 | -13.3 | -19.4%
5 | C[C@H](NCc1ccc(OCc2ccccc2F)cc1)C(N)=O [priralfinamide] | -0.13 | 7.24 | 6.27 | 0.58 | -1.48%
6 | CC[C@@H](CO)NC(=O)[C@@H]1C=C2c3cccc4c3c(cn4C)C[C@H]2N(C)C1 [methysergide] | -0.52 | 0.46 | 0.82 | 1.51 | 0.92%
7 | NC(=O)N1c2ccccc2C=Cc2ccccc21 [carbamazepine] | -2.53 | -2.53 | -0.42 | -3.09 | -3.17%
8 | CC(C)NCC(O)c1ccccc1Cl (stereo not given) [clorprenaline] | 2.05 | 1 | 0.74 | 1.39 | -1.17%
9 | N[C@@H](C(=O)N[C@@H]1C(=O)N2C(C(=O)O)=C(Cl)CS[C@H]12)c1ccccc1 [cefaclor] | -2.43 | -5.19 | 1.55 | -1.09 | 5.72%
10 | CCOC(=O)OC(C)OC1=C(C(=O)Nc2ccccn2)N(C)S(=O)(=O)c2ccccc21 (stereo not given) [ampiroxicam] | 1.01 | -0.58 | 1.16 | 2.1 | 2.74%
11 | C[C@]12CCC(=O)C=C1C=C[C@@H]1[C@@H]2CC[C@@]2(C)[C@H]1CC[C@@]21CCC(=O)O1 [canrenone] | -1.44 | -1.41 | -2.85 | -2.53 | 6.34%
12 | COc1cc(C(=S)N2CCOCC2)cc(OC)c1OC [sulmetozine] | -6.81 | -0.82 | 1.75 | -0.02 | 2.55%
13 | Cc1[nH]c(/C=C2\C(=O)Nc3ccc(F)cc32)c(C)c1C(=O)NCCN1CCCC1 [toceranib] | -2.12 | -2.33 | -1.03 | -1.29 | -7.87%
14 | N#CCC1(n2cc(-c3ncnc4[nH]ccc34)cn2)CN(C2CCN(C(=O)c3ccnc(C(F)(F)F)c3F)CC2)C1 [itacitinib] | 1.05 | 1.83 | 0.96 | -0.18 | -3.04%
15 | CCN(c1cc(-c2ccc(CN3CCOCC3)cc2)cc(C(=O)NCc2c(C)cc(C)[nH]c2=O)c1C)C1CCOCC1 [tazemetostat] | 2.86 | 0.49 | 3.47 | 0.53 | -0.93%
16 | CN1CCc2c(c3ccccc3n2Cc2ccccc2)C1 [mebhydrolin] | -0.15 | 2.44 | 1.76 | -0.47 | -1.08%
17 | CCCNCC(O)COc1ccccc1C(=O)CCc1ccccc1 (stereo not given) [propafenone] | -2.13 | -0.69 | 2.83 | 3.83 | -0.5%
18 | CCCC(CCC)C(=O)NCC(N)=O [valrocemide] | 0.41 | 1.83 | 2.6 | 0.66 | 3.56%
19 | O=[N+]([O-])C(Br)(CO)CO [bronopol] | -0.93 | -3.53 | 0.32 | 0.51 | -1.05%

Row | SMILES | inhibition of SARS-CoV-2 cytopathic effect (1 nM) [%] | inhibition of SARS-CoV-2 cytopathic effect (8.33 nM) [%] | inhibition of SARS-CoV-2 cytopathic effect (100 nM) [%] | inhibition of SARS-CoV-2 cytopathic effect (833.33 nM) [%] | inhibition of SARS-CoV-2 cytopathic effect (10000 nM)
20 | CC[C@H]1OC(=O)C[C@@H](O)[C@H](C)[C@@H](O[C@@H]2O[C@H](C)[C@@H](O[C@H]3C[C@@](C)(O)[C@@H](O)[C@H](C)O3)[C@H](N(C)C)[C@H]2O)[C@@H](CC=O)C[C@@H](C)C(=O)/C=C/C(C)=C/[C@@H]1CO[C@@H]1O[C@H](C)[C@@H](O)[C@@H](OC)[C@H]1OC | -4.49 | -1.15 | -2.1 | -0.46 | 4.02%
21 | CC(=O)[C@H]1CC[C@H]2[C@@H]3C[C@H](C)C4=CC(=O)CC[C@]4(C)[C@H]3[C@@H](O)C[C@]12C [medrysone] | -0.04 | 1.55 | -1.22 | 0.73 | 3.22%
22 | Nc1ncnc2c1c(COc1cccc(Cl)c1)nn2C1CCOCC1 | -1.11 | -0.68 | -0.3 | -1.57 | -0.4%
23 | CNC(=O)c1cccc(-c2ccc3c(N4CCOC[C@@H]4C)nc(N4CCOC[C@@H]4C)nc3n2)c1 | 0.89 | -1.74 | -1.86 | 0.43 | -2.51%
24 | Cc1cccn2c(=O)c(/C=C(\C#N)c3nc4ccccc4s3)c(Oc3ccc(F)cc3)nc12 | -2.85 | 0.91 | -1.07 | -1.93 | -0.23%
25 | CCc1nc(C(N)=O)c(Nc2ccc(N3CCC(N4CCN(C)CC4)CC3)c(OC)c2)nc1NC1CCOCC1 [gilteritinib] | 0.28 | 0.02 | -2.49 | -0.11 | 10.3%
26 | Cc1cccc(CN2CCN(C(c3ccccc3)c3ccc(Cl)cc3)CC2)c1 (stereo not given) [meclizine] | 4.53 | 3.44 | 2.18 | 4.25 | 3.46%
27 | C[C@@]1(C(=O)O)NCCc2cc(O)c(O)cc21 [salsolinol-1-carboxylic-acid] | 0.05 | -1.48 | -1.16 | 2.45 | 1.69%
28 | C[C@]12CCC(=O)C[C@@H]1CC[C@@H]1[C@@H]2CC[C@]2(C)C=CC[C@@H]12 [androstenone] | -0.13 | -0.62 | -1.17 | 0.87 | -0.03%
29 | CCCC(=O)O[C@]1(C(=O)COC(C)=O)CC[C@H]2[C@@H]3C[C@H](F)C4=CC(=O)C=C[C@]4(C)[C@@]3(F)[C@@H](O)C[C@@]21C [difluprednate] | 1.05 | 1.55 | 1.52 | 1.03 | 6.96%
30 | NC(=O)c1cccnc1 [nicotinamide] | -0.85 | 1.53 | -1.16 | 2.49 | 7.29%
31 | Cc1cc(Cn2nnc3c(-c4ccco4)nc(N)nc32)ccc1N [vipadenant] | 3.17 | 2.89 | 2.73 | -0.18 | 0.65%
32 | Cc1c(N(C)CS(=O)(=O)O)c(=O)n(-c2ccccc2)n1C [metamizole] | 5.03 | 0.47 | -1.36 | -3.82 | 0.29%
33 | C=CC(=O)Nc1cccc(Nc2nc(Nc3ccc(OCCOC)cc3)ncc2F)c1 | -0.6 | 2.81 | 0.54 | -6.55 | -11.3%
34 | CCC(=O)N1CCOc2c(cc(-c3ccc(OC)c(OC)c3)cc2OC[C@H]2CCCN(C)C2)C1 | 1.79 | 8.72 | 0.95 | 1.75 | 0.51%
35 | NC(=O)CN1C=CCC(C(N)=O)=C1 [caricotamide] | 0.48 | 2.71 | 1.14 | -1.91 | 0.44%
36 | O=C(O)[C@@H]1C[C@@H](C2CCCCC2)CN1C(=O)CP(=O)(O)CCCCc1ccccc1 [fosinoprilat] | -0.23 | -5.78 | -5.83 | 0.83 | 6.8%
37 | C=CCN1C[C@H](C)N([C@H](c2ccc(C(=O)N(CC)CC)cc2)c2cccc(O)c2)C[C@H]1C | 0.51 | 2.94 | -0.07 | -0.38 | -1.22%
38 | O=C1c2ccccc2C(=O)C1c1ccccc1 [phenindione] | -1.88 | -1.11 | -1.06 | -1.97 | -3.42%
